Peg3 prom inh: Peg3 promoter-driven luciferase inhibitors, primary screen, cell-based, HeLa, luciferase luminescence; HeLa PEG-Prom luciferase reporter, overnight; inhibition, % at 20 µM; hit rate 1.7% among 360,000; AID 588405, 2011;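 active = inhibition of at least 50% at 20 µM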
HIF-2a block: HIF-2a reporter inhibitors, primary screen, luminescence, 786-0 RCC cells; 786-0 RCC cells HIF-2a reporter, luciferase luminescence, overnight; inhibition, % at 18.8 µM; hit rate 0.72% among 360,000; AID 624352, 2012;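 active = inhibition of the luminescence signal of 40% or more relative to plate controls, in a single-dose primary screen at 18.75 µM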
TROY NFkB inh: inhibitors of TROY-driven NF-kB signaling, primary screen, Q293 LMP1-TROYcd cells, NF-kB luciferase, uHTS | inhibition, % at 10 µM | AID 1347056, 2019 | hit rate 0.98% among 360,000 | Q293 LMP1-TROYcd NF-kB luciferase reporter, 4 h;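 active = compounds whose plate-normalised and pattern-corrected inhibition of the luciferase reporter signal at the single screening dose is 50% or more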
TWEAK-Fn14 inh: inhibitors of TWEAK-Fn14 signaling, primary screen, luciferase reporter cells, uHTS. TWEAK-stimulated Fn14 reporter cells, luciferase luminescence, 8 h. inhibition, % at 10 µM. hit rate 2% among 360,000. AID 1159606, 2016; in the data active = inhibition above about 50%
CF NFkB inh: inhibitors of PAF-induced NF-kB signaling, primary screen, cell-based, GFP fluorescence, uHTS | KKLEB NF-kB-GFP reporter, GFP fluorescence overnight | inhibition, % at 5 µM | hit rate 0.86% among 360,000 | AID 588850, 2011;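 active = at least 50% inhibition at 5 µM, scaled per plate between neutral and stimulator controls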;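 also: PAF is a Pseudomonas aeruginosa culture filtrate used as stimulus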
KKLEB cytotox: cytotoxicity in KKLEB CF airway cells, primary screen, cytotoxicity control for CF NF-kB inhibitor project, cell-based, uHTS, fluorescence assay plates; KKLEB CF airway cells viability, ATPlite luminescence, overnight; active compounds read low; cells stimulated with P. aeruginosa culture filtrate; activity change (cytotoxicity), % at 5 µM; hit rate 0.36% among 360,000; AID 602141, 2011;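 active = corrected activity change at or below -50% at 5 µM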
Each line names hits and unclear results; the compound was inactive in the other large screens. The list is not random: actives were taken first. Their share in the collection is about 4%.

CCOC(=O)[C@]12CCC=C1N(Cc1ccco1)C(=O)[C@H](CC(=O)NCCC(C)C)C2	none (no result: Peg3 prom inh, CF NFkB inh, KKLEB cytotox)
CC(C)n1c(/N=C/c2ccccc2O)nc2ccccc21	none
CC(C)(C)OC(=O)C[C@H]1C/C=C\C[C@H](CC(=O)NCCO)C(=O)N[C@@H](c2ccccc2)COC1=O	none
O=C(CCCSc1nc2ccccc2[nH]1)N1CCN(c2ccc([N+](=O)[O-])cc2)CC1	TWEAK-Fn14 inh 50
CCc1ccc(N2CC(C(=O)Nc3ccc4c(c3)OCCO4)CC2=O)cc1 (configuration not stated)	TROY NFkB inh 55.3, TWEAK-Fn14 inh 51.1
CC(NC(=O)Nc1ccc(Cl)cc1)c1ccccc1 (configuration not stated)	none
Cc1nc2c(C)c(C)c(C)c(C)c2nc1C	none
O=C(Nc1ccc(Cl)cc1)Nc1ccccc1Sc1ncc([N+](=O)[O-])s1	none
COc1cc(-c2noc(C)c2C#Cc2ccc(N)cc2)cc(OC)c1OC	CF NFkB inh 52
CC1CCC(=C(C#N)c2nc(-c3cc4ccccc4oc3=O)cs2)CC1 (configuration not stated)	TWEAK-Fn14 inh 54
COc1ccc(NC(=O)C2=Cc3cccc(OC)c3OC2)cc1	none
O=C1N(c2ccccc2)C[C@@H]2C[C@@H](c3cc4ccccc4o3)N3CCC[C@@]123	Peg3 prom inh 105, TWEAK-Fn14 inh 84, CF NFkB inh 87, KKLEB cytotox -66
CS(=O)(=O)c1ccc(C(=O)Nc2ccc(N3CCOCC3)cc2)c(Cl)c1	none
Oc1cc(NCc2ccc(Cl)cc2)cc2cccnc12	none
CCn1c(SCc2ccccc2)nc2cc(S(N)(=O)=O)ccc21	none
CCOC(=O)C1=CC[C@@H](c2ccc([N+](=O)[O-])cc2)N(S(=O)(=O)c2ccc(C)cc2)[C@H]1c1ccccc1	none
O=C(COc1ccccc1Cl)NC(=S)Nc1ccccc1N1CCCC1	none
Cc1ccnc(NC(=O)c2cccc(S(=O)(=O)N3CCCC3)c2)c1	none
CC(C)(C)CC(C)(C)n1nnnc1N	none
O=C(C1=C(Nc2ccccc2)c2ccccc2S(=O)(=O)N1)c1ccccc1	TROY NFkB inh 55, TWEAK-Fn14 inh 74
CC(C)CNc1ncnc2c1ncn2[C@H]1CN(Cc2ccc(-c3ccccc3)cc2)C[C@@H](CO)O1	TWEAK-Fn14 inh 51
N/C(=N\OC(=O)c1ccc(Cl)cc1Cl)c1cccnc1	none
CC(SC1=NCCN1S(=O)(=O)c1ccccc1)c1ccccc1 (configuration not stated)	none
COc1cc(C(=O)Nc2cc(C)ccn2)ccc1OCC(=O)N1CCOCC1	TWEAK-Fn14 inh 93
COc1ccc(C(C)(C)C)cc1NC(=O)CNc1cccc2ccccc12	TWEAK-Fn14 inh 58
Cc1ccc(-c2ccccc2[C@@H]2C[C@H]3CN(C)C(=O)[C@]34CCCN24)o1	none
COc1ccc(NS(=O)(=O)c2cccc(C(=O)NNC(=O)c3ccc(O)c(Cl)c3)c2)cc1	none
COc1cc(C(=O)NCC2(N(C)C)CCCCC2)ccc1OCc1ccccc1	none
Cc1nc2c(OCc3ccc(F)c(F)c3)cccn2c1N(C)C(=O)CCC1CCCC1	none
O=C(COC(=O)CCN1C(=O)/C(=C\C=C\c2ccccc2)SC1=S)Nc1ccc(Br)cc1	HIF-2a block 58.3
O=C(Nc1cnn(C23CC4CC(CC(C4)C2)C3)c1)c1cnn2c(C(F)(F)F)cc(-c3ccco3)nc12	Peg3 prom inh 71, TROY NFkB inh 81, TWEAK-Fn14 inh 96
O=C(Nc1ccccc1-c1ccccc1)c1ccc(Cl)c([N+](=O)[O-])c1	Peg3 prom inh 94.0
Fc1ccc2cnc(CCO[C@H]3CCCCO3)cc2c1	TWEAK-Fn14 inh 67
Cc1ccc(S(=O)(=O)N2[C@@H](c3ccc(C(C)(C)C)cc3)C(C(=O)O)=CC[C@H]2c2cccc(Cl)c2)cc1	TROY NFkB inh 81, TWEAK-Fn14 inh 50
COc1ccccc1N1CCN(c2ncc(C(=O)N3CCN(c4cccc(Cl)c4)CC3)c3ccccc23)CC1	TWEAK-Fn14 inh 80.4

Bioassay records from PubChem.
